Measurements from the supplement of paper PMC10849652.
Targets with a hit are over-represented here; the source holds about 8,800 in all. About 0.5% of all pairs of compound and target were hits.

Assays:
Experiment in all cases: log2 fold change, soluble protein after heating vs DMSO (PISA); higher = thermal stabilisation; K562 lysate, 10 uM; active = over 0.2 and 3.5 SD of the protein, either way, in both replicates (recomputed)
[1] = compound: C1=CC=C(C=C1)[C@H](COC2=CC3=C(C=C2)NC(=O)N3)NC(=O)C4=CC=CN(C4=O)CC5=CC(=C(C=C5)F)F
Summary of the method: (§1)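 A 30 min treatment with 10 μM compound was applied to crude K562 extract at 1 mg/mL protein in PBS pH 7.4 with 1 mM MgCl2. Heating for 3 min spanned 48°C-58°C, after which aliquots were pooled, adjusted to 0.5% NP-40 at 4°C and spun at 21,000xg for 90 min. TMTpro 16plex LC-MS/MS of the supernatant, with channel sums equalised, gave values recorded as log-two fold change in thermal stability against solvent controls, from duplicates.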

[2] = compound: CC1=C(SC2=C1C(=N[C@H](C3=NN=C(N32)C)CC(=O)N)C4=CC=C(C=C4)Cl)C
Summary of the method: as §1

[3] = compound: CC1=C2C(=CC=C1)N=C(N(C2=O)C3=CC=CC=C3C)CN4C=NC5=C(N=CN=C54)N
Summary of the method: as §1

[4] = compound: Cc1sc2c(c1C)C(c1ccc(Cl)cc1)=N[C@@H](CC(=O)OC(C)(C)C)c1nnc(C)n1-2
Summary of the method: as §1

[5] = compound: c1ccc([C@@H]2C[C@H]2NC2CCNCC2)cc1
Summary of the method: as §1

Measured: log2 fold change

TYW3 (UniProt Q6IPR3)
inactive: [1] 0.082 | [2] 0.006 | [3] 0.065 | [4] -0.029 | [5] -0.067

TUBAL3 (UniProt A6NHL2)
UniProt A6NHL2, sequence (A6NHL2 whole entry, looked up): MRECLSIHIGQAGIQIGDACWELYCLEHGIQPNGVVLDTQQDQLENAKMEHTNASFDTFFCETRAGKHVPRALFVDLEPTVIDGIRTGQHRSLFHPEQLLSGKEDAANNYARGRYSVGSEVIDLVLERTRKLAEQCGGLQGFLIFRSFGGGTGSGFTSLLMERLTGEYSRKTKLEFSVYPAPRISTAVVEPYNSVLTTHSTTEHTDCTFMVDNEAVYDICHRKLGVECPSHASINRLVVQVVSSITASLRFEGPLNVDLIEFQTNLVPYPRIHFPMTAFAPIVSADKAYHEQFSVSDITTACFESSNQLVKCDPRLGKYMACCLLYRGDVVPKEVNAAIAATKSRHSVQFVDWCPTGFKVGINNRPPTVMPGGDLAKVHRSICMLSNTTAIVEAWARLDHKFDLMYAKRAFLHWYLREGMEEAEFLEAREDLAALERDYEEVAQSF
inactive: [1] -0.034 | [2] -0.051 | [3] 0.045 | [4] -0.189 | [5] -0.255

TTMP isoform 3 (UniProt Q5BVD1)
UniProt Q5BVD1, sequence (Q5BVD1 whole entry, looked up): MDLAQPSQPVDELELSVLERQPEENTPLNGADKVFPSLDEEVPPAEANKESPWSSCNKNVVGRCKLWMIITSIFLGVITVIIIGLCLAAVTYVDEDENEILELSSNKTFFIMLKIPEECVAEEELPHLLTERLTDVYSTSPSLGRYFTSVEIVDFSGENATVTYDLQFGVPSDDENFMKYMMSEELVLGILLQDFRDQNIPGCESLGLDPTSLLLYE
inactive: [1] -0.051 | [2] 0.091 | [3] 0.135 | [4] -0.148 | [5] -0.498

TRIM56 (UniProt Q9BRZ2)
inactive: [1] -0.057 | [2] -0.009 | [3] 0.076 | [4] 0.003 | [5] 0.099

TBRG4 (UniProt Q969Z0)
inactive: [1] -0.071 | [2] 0.024 | [3] 0.018 | [4] 0.052 | [5] 0.094

TRMT2A (UniProt Q8IZ69)
inactive: [1] 0.003 | [2] 0.02 | [3] 0.003 | [4] 0.02 | [5] 0.027

UBL4A (UniProt P11441)
inactive: [1] -0.029 | [2] -0.003 | [3] -0.017 | [4] 0.142 | [5] 0.073

TSFM (UniProt P43897)
inactive: [1] 0.006 | [2] 0.007 | [3] 0.027 | [4] 0.066 | [5] -0.092

TIAL1 isoform 2 (UniProt Q01085)
UniProt Q01085, sequence (Q01085 whole entry, looked up): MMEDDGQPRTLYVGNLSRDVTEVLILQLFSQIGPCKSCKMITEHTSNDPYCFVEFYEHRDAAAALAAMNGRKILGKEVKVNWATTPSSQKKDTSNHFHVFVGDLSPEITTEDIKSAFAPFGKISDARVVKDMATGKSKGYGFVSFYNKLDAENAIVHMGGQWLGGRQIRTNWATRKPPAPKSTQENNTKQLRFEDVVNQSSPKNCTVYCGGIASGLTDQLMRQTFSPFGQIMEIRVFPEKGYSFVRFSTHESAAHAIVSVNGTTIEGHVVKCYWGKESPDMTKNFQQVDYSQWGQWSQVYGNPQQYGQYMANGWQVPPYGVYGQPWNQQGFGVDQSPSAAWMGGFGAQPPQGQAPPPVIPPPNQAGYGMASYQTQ
inactive: [1] 0.068 | [2] 0.017 | [3] -0.02 | [4] 0.031 | [5] -0.021

TRIP12 isoform 2 (UniProt Q14669)
inactive: [1] -0.043 | [2] 0.07 | [3] -0.018 | [4] 0 | [5] 0.062

TIMM44 (UniProt O43615)
inactive: [1] -0.062 | [2] 0 | [3] 0.034 | [4] -0.035 | [5] -0.003

TBCE (UniProt Q15813)
inactive: [1] 0.008 | [2] -0.027 | [3] 0.014 | [4] 0.008 | [5] 0.015

THOC5 (UniProt Q13769)
inactive: [1] 0.026 | [2] 0.048 | [3] 0.016 | [4] -0.01 | [5] 0.006

TDRD3 isoform 3 (UniProt Q9H7E2)
inactive: [1] 0.082 | [2] 0.037 | [3] 0.027 | [4] 0.065 | [5] -0.01

TLE3 isoform 4 (UniProt Q04726)
UniProt Q04726, sequence (Q04726 whole entry, looked up): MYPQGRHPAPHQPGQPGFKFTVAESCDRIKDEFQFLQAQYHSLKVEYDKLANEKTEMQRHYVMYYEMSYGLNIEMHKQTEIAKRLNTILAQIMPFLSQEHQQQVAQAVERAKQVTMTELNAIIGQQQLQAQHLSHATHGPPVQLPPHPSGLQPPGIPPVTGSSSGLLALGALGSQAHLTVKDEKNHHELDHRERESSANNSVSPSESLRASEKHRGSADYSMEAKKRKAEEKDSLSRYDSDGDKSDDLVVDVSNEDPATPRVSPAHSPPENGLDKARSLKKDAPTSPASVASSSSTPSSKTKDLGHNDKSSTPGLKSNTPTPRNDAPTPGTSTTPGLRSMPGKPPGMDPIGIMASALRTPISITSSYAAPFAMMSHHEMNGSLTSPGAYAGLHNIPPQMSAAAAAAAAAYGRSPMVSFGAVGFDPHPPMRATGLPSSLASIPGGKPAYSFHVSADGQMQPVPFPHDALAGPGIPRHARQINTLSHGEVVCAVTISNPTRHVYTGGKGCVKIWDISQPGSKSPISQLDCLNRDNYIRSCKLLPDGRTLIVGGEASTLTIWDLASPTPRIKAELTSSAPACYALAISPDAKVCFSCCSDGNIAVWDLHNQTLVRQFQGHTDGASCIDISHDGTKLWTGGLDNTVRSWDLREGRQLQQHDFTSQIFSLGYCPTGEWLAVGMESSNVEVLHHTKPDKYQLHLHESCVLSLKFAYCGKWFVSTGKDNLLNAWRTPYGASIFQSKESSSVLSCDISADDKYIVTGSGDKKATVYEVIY
inactive: [1] 0.01 | [2] -0.033 | [3] 0.024 | [4] 0.025 | [5] 0.007

TTK (UniProt P33981)
UniProt P33981, sequence (P33981 whole entry, looked up): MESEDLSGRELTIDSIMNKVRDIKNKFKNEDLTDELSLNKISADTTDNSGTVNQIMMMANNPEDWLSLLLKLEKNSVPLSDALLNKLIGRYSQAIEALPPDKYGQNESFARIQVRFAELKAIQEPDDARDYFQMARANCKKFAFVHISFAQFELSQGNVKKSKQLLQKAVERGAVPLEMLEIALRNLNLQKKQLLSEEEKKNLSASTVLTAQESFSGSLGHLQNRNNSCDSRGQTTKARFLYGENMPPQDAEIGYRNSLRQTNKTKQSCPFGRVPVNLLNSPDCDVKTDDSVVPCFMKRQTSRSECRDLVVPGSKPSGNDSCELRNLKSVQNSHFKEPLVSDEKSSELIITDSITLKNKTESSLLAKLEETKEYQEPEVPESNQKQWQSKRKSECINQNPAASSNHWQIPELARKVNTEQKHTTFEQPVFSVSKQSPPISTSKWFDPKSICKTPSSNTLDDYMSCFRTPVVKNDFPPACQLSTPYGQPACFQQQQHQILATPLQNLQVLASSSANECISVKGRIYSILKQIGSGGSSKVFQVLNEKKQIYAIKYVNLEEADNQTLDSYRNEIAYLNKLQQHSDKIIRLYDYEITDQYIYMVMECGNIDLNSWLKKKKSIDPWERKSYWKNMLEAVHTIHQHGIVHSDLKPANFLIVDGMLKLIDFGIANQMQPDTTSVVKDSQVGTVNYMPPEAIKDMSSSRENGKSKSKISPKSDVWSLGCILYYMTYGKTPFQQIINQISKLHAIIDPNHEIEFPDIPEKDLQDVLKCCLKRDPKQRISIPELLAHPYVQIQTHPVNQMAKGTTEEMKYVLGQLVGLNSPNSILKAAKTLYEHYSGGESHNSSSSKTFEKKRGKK
inactive: [1] -0.016 | [2] -0.003 | [3] 0.068 | [4] 0.02 | [5] 0.003

TNIK (UniProt C9J338)
inactive: [1] -0.028 | [2] 0.067 | [3] 0.135 | [4] -0.225 | [5] -0.375

TUBB1 (UniProt Q9H4B7)
UniProt Q9H4B7, sequence (Q9H4B7 whole entry, looked up): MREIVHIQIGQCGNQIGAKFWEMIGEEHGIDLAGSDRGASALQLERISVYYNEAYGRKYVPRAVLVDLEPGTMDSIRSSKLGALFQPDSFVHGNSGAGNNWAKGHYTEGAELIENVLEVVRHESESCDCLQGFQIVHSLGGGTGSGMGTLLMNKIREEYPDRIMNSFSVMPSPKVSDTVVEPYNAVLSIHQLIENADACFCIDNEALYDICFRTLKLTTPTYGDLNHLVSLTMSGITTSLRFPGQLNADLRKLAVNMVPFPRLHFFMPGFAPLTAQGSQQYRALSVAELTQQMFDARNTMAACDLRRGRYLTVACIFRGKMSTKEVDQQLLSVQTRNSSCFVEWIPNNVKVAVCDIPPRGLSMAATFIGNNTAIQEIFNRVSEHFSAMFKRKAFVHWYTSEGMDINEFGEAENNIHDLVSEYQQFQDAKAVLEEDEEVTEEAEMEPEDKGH
inactive: [1] -0.005 | [2] 0.019 | [3] 0.008 | [4] 0.063 | [5] 0.087

UBAP2 (UniProt Q5T6F2)
inactive: [1] -0.019 | [2] -0.003 | [3] -0.008 | [4] -0.022 | [5] -0.119

TFAP4 (UniProt Q01664)
UniProt Q01664, sequence (Q01664 whole entry, looked up): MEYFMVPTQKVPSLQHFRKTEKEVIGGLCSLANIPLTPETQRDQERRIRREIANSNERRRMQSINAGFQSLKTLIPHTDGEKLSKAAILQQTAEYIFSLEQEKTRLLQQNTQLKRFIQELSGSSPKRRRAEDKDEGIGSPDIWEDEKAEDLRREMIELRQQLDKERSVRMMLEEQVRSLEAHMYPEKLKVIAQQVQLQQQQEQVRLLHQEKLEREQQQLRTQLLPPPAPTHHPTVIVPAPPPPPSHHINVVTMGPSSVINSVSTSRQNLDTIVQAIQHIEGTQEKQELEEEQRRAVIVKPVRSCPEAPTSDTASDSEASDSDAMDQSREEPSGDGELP
inactive: [1] 0.018 | [2] -0.069 | [3] 0.012 | [5] 0.081

TK1 (UniProt K7ERV3)
inactive: [1] -0.044 | [2] 0.007 | [3] -0.017 | [4] -0.002 | [5] -0.037

TGOLN2 isoform 7 (UniProt O43493)
UniProt O43493, sequence (O43493 whole entry, looked up): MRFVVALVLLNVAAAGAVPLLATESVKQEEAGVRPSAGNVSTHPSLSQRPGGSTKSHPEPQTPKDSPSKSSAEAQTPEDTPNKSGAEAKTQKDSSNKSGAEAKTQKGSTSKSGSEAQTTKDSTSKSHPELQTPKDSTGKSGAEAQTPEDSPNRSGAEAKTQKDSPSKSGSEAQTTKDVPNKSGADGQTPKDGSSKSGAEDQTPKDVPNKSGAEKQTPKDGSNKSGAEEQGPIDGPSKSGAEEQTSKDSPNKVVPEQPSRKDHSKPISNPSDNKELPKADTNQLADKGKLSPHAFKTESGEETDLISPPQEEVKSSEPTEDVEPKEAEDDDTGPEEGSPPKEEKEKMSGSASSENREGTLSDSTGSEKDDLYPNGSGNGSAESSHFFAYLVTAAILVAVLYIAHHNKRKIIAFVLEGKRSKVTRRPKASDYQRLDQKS
inactive: [1] 0.065 | [2] -0.029 | [3] -0.015 | [4] -0.017 | [5] -0.069

TBK1 (UniProt Q9UHD2)
inactive: [1] -0.012 | [2] 0.021 | [3] -0.031 | [4] -0.003 | [5] -0.023

TTI1 (UniProt O43156)
UniProt O43156, sequence (O43156 whole entry, looked up): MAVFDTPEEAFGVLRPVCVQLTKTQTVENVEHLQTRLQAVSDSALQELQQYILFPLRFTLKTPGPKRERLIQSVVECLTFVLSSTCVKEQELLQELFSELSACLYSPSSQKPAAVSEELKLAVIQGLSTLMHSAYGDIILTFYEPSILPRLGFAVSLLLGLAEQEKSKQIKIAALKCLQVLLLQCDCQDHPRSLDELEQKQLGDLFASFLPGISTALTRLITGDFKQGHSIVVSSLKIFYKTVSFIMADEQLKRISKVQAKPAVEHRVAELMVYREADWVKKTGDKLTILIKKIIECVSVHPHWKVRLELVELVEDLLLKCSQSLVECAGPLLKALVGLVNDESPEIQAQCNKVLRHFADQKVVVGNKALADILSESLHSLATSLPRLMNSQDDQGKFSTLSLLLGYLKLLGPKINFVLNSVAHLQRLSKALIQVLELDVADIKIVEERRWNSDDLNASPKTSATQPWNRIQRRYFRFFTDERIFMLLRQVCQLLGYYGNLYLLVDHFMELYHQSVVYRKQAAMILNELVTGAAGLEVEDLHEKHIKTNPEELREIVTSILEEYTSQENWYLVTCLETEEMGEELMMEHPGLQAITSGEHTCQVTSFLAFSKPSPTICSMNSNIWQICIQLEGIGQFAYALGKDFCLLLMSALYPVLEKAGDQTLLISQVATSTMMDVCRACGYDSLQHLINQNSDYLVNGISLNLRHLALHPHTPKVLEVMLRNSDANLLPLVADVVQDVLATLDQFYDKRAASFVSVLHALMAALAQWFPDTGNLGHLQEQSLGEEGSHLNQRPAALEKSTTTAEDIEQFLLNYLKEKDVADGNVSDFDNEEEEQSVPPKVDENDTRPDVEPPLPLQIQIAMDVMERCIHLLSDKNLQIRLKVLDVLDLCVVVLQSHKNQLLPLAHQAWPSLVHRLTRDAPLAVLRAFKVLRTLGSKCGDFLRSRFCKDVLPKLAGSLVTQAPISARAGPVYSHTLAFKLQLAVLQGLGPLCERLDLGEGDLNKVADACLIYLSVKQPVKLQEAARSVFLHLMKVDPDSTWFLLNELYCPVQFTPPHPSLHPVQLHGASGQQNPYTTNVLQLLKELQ
inactive: [1] -0.004 | [2] -0.011 | [3] -0.004 | [4] 0.034 | [5] 0.051
